# Keap1-Nrf2 PPI = Keap1-Nrf2 (human) interaction inhibition | Q14145 | Keap1 Kelch-Nrf2 peptide fluorescence polarization, 1536-well | inhibition, % at 9.4 µM | hit rate 0.15% among 340,000 | AID 504523; in the data active means inhibition above about 12%;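 further: human Keap1 Kelch domain with fluorescein labeled Nrf2 9mer peptide probe; higher means more block of Keap1 binding to Nrf2 peptide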
# Target sequence (Q14145 whole entry, looked up, the tested form may be a part): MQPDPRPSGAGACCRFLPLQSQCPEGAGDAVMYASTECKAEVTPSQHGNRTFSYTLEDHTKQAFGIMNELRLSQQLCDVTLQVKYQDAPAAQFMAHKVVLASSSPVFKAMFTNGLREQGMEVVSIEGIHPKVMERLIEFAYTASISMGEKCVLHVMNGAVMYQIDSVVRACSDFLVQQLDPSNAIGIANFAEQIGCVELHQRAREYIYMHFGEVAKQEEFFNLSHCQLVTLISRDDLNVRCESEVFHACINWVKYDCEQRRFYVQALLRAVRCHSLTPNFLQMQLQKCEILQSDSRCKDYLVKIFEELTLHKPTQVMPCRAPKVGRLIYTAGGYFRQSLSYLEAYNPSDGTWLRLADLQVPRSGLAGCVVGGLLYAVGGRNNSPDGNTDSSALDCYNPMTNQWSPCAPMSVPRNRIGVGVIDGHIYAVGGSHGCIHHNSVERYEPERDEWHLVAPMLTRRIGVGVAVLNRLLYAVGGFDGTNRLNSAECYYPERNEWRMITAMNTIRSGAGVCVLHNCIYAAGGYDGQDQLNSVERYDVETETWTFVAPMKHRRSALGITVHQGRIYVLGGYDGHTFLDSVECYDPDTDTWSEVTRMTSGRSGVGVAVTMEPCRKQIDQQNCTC
# LANA-H2B inh = blocks KSHV LANA binding to histone H2A/H2B; cell-free LANA-H2A/H2B peptide, fluorescence polarization; AID 2629; hit rate 0.6% among 320,000; Q9QR71; inhibition, % (test concentration not listed); in the data active means inhibition mostly above about 10%, no sharp cut-off; inactive means mostly below about 6.7%
# RTF Ca sens act = increases calcium sensitivity of human cardiac regulated thin filaments; IANBD-labeled TnC RTF fluorescence at EC20 calcium; 0% EC20 calcium, 100% full calcium; activation, % at 7.2 µM; hit rate 0.24% among 340,000; AID 493008;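 active means activation above the mean over all tested compounds plus 3 SD, cut at about 30% in these data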;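 further: rise in fluorescence read as greater calcium sensitivity of cardiac thin filaments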
# Cardiac RTF inh = cardiac RTF calcium desensitization | IANBD-labeled cardiac RTF, Ca2+ fluorescence | hit rate 0.12% among 340,000 | P19429+P45379 | AID 493244 | inhibition, % at 7.15 µM;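 active means inhibition above the mean inhibition of all tested compounds plus 3 SD, cut at about 17% in these data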;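 further: assay run at fixed EC70 calcium of 1.6 mM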
# LANA DNA inh = KSHV C-LANA DNA binding inhibition; inhibition, % at 9 µM; hit rate 0.078% among 340,000; MBP-C-LANA/FAM-LBS DNA binding, fluorescence polarization; AID 504423;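 active means highest replicate inhibition at or above 60% at 9 µM, even if other replicates fall short; inactive means all replicates below 60% inhibition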
# RTF inh confirm = cardiac RTF calcium sensitivity inhibition, confirmation; hit rate 8% among 360; shares compounds with Cardiac RTF inh; reconstituted cardiac thin filaments, calcium sensitivity fluorescence; inhibition, % at 7.15 µM; in the data active means inhibition above about 18%
# Keap1 TSA = Keap1 (human) Kelch domain binding; shares compounds with Keap1-Nrf2 PPI; Keap1 Kelch thermal shift, delta Tm; active compounds read high; max delta Tm, degrees C; hit rate 8% among 400; AID 651823; in the data active means max delta Tm above about 0.48 degrees C
# Dye-only ctr = dye artifact in Keap1 thermal shift counter-screen; shares compounds with Keap1-Nrf2 PPI; Sypro Orange dye-only thermal melt, no protein, delta Tm; top dose 26 µM; delta Tm, degrees C (test concentration not listed); 140 tested, under 10 active; AID 651858;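 active means at highest dose tested, delta Tm positive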
# Hits are given with their value; . = inactive; / = no result given; ! = not confirmed by another sample. This is a sample that favours compounds with a hit; in the whole collection about 0.99% have one here.
SMILES,Keap1-Nrf2 PPI,LANA-H2B inh,RTF Ca sens act,Cardiac RTF inh,LANA DNA inh,others
O=C1NC(=O)N(c2ccc3c(c2)OCO3)C(=O)/C1=C/c1cccs1,.,.,.,.,.,
CN(C)C1C(=O)C(C(N)=O)=C(O)C2(O)C(=O)C3=C(O)c4c(O)cccc4C(C)(O)C3C(O)C12 (stereo unspecified),.,.,.,30,.,RTF inh confirm=.
CC(C)(C)c1o[nH]c(=O)c1CC(N)C(=O)O (stereo unspecified),.,.,.,21,.,RTF inh confirm=.
O=C1NC(=S)NC(=O)C1C1CCCCC1,.,15,.,.,.,
CC1(O)CCN2C(=O)CCc3cccc1c32 (stereo unspecified),44,12,.,.,.,Keap1 TSA=.
Nc1ccc2c3c(cccc13)-c1ccccc1-2,22,/,359,.,.,Keap1 TSA=.;Dye-only ctr=.
Oc1ccc2c3c1O[C@H]1c4oc5ccccc5c4C[C@@]4(O)[C@@H](C2)N(CC2CC2)CC[C@]314,.,.,.,27,.,RTF inh confirm=.
CN1/C(=C\C=Nc2ccccc2)C(C)(C)c2ccccc21,.,.,.,.,.,
O=C1C(=O)c2ccccc2-c2ccccc21,.,.,.,.,.,
CC(C)(C)c1cc(OC(=O)Cc2ccccc2)ccc1O,.,.,.,.,.,
COc1ccc(C2=CC(c3ccc4c(c3)OCO4)c3c(c4ccccc4oc3=O)O2)cc1OC (stereo unspecified),.,/,.,.,.,
CN1CCN(c2ccc([N+](=O)[O-])c3no[n+]([O-])c23)CC1,55,38,282,.,82,Keap1 TSA=.;Dye-only ctr=.
Oc1ccc2c3c1O[C@H]1c4[nH]c5ccccc5c4C[C@@]4(O)[C@@H](C2)N(CC2CC2)CC[C@]314,.,.,.,.,.,
CN(C)C1=NP(N(C)C)(N(C)C)=NC(c2ccccc2)=N1,.,.,.,.,.,
O=C(Nc1ccncc1)c1cccn(Cc2ccccc2)c1=O,.,.,.,.,.,
CCCCCn1c(=O)c(C(=O)Nc2nc(CC(=O)OCC)cs2)c(O)c2ccccc21,.,.,.,.,.,
CC1CCN(CCc2nc3ccccc3[nH]2)CC1,.,.,.,.,.,
CC(=O)C1(c2ccccc2)CCN(C(=O)C2CCC(=O)N(CCc3cccc(F)c3)C2)CC1 (stereo unspecified),.,.,.,.,.,
CN1/C(=C\C=C2C(=O)NC(=O)NC2=O)C(C)(C)c2ccccc21,32,.,109,.,.,Keap1 TSA=.;Dye-only ctr=.
CCOc1ccc(N2C(=O)NC(=O)/C(=C\c3ccc(N4CCCCC4)o3)C2=O)cc1,.,/,112,.,.,
COC(=O)C1=C(c2cccc(OCc3ccccc3)c2)C[C@@H]2CC[C@H]1N2C(=O)NCCOc1ccccc1,.,.,.,.,.,
Cc1cc(C=C2C(=O)NC(=O)NC2=O)c(C)n1-c1cccnc1,12,.,.,.,.,Keap1 TSA=.
Cn1cc(/C=C2\C(=O)NC(=O)N(c3ccccc3)C2=O)c2ccccc21,49,.,.,.,88,Keap1 TSA=.
O=C1C2CCN(CC2)C12CC2c1ccc(C(F)(F)F)cc1 (stereo unspecified),.,.,.,.,.,
CC[C@H](C)/C=C(C)/C=C/C1=CC2=C(Cl)C(=O)[C@@](C)(OC(C)=O)C(=O)C2=CO1,.,.,.,42,.,
SMILES,Keap1-Nrf2 PPI,LANA-H2B inh,RTF Ca sens act,Cardiac RTF inh,LANA DNA inh,others
O=C(O)c1[nH]c(=O)[nH]c(=O)c1F,.,.,.,.,.,
COc1ccc(CCC(=O)N2C[C@H]3C[C@@H](C2)c2cccc(=O)n2C3)cc1,.,.,.,.,.,
CC12CC3CC(C)(C1)CC(N)(C3)C2,.,.,.,17!,.,RTF inh confirm=.
C[N+]12CCC(CC1)C(=C(c1ccccc1)c1ccccc1)C2,.,.,.,19,.,RTF inh confirm=.
CN1CC=C2C(C#N)=C(N)C(C#N)(C#N)C(c3ccncc3)C2C1 (stereo unspecified),15,.,.,.,.,Keap1 TSA=.;Dye-only ctr=.
Cc1nc2ccccc2c(=O)n1-c1ccc(F)cc1F,.,.,.,.,.,
COc1cc(CC(=O)N2C[C@H]3C[C@@H](C2)c2cccc(=O)n2C3)cc(OC)c1OC,.,.,.,.,.,
Cc1cccc(CN(C)C)c1OC(=O)N(C)C,.,.,.,34,.,RTF inh confirm=.
COC(=O)C12CCc3c(ccc4cc(OC)ccc34)C1=CC(=O)C2 (stereo unspecified),.,/,.,.,.,
Cc1nc2ccccc2c(=O)n1-c1cc(F)ccc1F,.,.,.,28,.,RTF inh confirm=.
CN1C(=O)/C(=C/C=C/c2ccco2)C(=O)NC1=S,.,.,.,.,60,
CCCCc1ccc(C(=O)O)nc1,66,.,.,.,67,Keap1 TSA=.
CCCCCCCCn1sccc1=O,.,.,.,.,.,
O=C1NC(=S)N(c2ccc(F)cc2)C(=O)/C1=C\c1ccoc1,.,/,.,27,88,
O=C1NC(=O)N(c2ccc3c(c2)OCO3)C(=O)/C1=C/c1ccc(N2CCCC2)o1,.,.,58,.,.,

# Screening results (PubChem BioAssay)
